# From PMC4336329 (PLoS ONE, 2015)
# Hit rate of the full screen: of about 310,000 compounds, about 2,200 (0.71%) showed an effect of 50% or more. Effects have a minus sign here. The list comes from a sample in which strong results are over-represented; it also holds similar structures and randomly drawn compounds.
# Biological target: human ether-à-go-go-related gene (hERG) potassium channel (human, UniProt Q12809)
# Test: primary screen, population patch clamp on CHO cells stably expressing hERG; higher = less effect of the substance
# Method: Briefly, Chinese hamster ovary (CHO) cells stably expressing the hERG channel were dislodged from tissue culture flasks and dispensed into PPC plates. […] During the recording, background leak currents were estimated by a 100 ms step to -80 mV from an initial holding potential of -70 mV and subtracted from the subsequent current measurement. The campaign was conducted in two phases using slight differences in recording protocol. In the first phase, the initial voltage pulse used a 100 ms step to -30 mV from a holding potential of -70 mV, a 2 s conditioning step to +25 mV, and a 2 s test step to -30 mV. During the second phase of the screen, the potential during the conditioning step was raised to +45 mV. In both phases of the campaign, a secondary voltage pulse was applied using the same parameters as the second phase initial pulse. The initial and secondary pulses were applied in the absence of compound, and upon application of 1 μM and 10 μM test concentrations. Small molecule effects on hERG current density were quantified by […].
# human ether-à-go-go-related gene (hERG) potassium channel, sequence (Q12809 whole entry, looked up): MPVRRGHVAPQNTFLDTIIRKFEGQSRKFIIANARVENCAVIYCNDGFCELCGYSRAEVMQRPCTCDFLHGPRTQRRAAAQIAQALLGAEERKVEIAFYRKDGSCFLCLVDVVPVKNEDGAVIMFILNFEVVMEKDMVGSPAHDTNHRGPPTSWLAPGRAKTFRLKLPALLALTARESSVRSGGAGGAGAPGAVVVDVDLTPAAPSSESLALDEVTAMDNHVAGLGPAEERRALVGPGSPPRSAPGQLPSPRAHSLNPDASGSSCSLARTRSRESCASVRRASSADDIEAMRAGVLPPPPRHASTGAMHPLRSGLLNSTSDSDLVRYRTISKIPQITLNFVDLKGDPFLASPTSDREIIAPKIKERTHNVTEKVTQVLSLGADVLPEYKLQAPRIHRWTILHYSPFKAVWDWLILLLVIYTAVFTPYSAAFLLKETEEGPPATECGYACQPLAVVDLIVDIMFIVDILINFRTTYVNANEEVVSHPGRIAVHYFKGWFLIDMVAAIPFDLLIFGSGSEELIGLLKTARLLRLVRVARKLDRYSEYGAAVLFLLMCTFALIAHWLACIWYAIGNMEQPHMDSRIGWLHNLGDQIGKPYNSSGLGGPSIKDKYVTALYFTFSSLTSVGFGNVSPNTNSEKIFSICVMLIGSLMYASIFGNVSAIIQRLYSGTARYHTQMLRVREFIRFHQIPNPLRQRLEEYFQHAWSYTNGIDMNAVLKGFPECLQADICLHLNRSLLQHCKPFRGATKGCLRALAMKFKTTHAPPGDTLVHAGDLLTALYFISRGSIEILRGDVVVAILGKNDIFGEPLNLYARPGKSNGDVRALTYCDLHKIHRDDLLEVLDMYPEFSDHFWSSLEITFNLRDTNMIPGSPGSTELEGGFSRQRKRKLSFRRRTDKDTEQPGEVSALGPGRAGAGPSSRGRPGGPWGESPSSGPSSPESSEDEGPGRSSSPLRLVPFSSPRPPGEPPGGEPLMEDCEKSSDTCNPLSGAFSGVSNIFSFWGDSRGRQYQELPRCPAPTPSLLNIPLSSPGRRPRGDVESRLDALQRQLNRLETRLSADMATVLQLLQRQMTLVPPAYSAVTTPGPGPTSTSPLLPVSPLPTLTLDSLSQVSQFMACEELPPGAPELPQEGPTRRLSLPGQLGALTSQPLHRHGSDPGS
row,SMILES,"hERG current change (%, negative = inhibition) at 1uM [%]"
1,O=C(Nc1ccccc1N1CCCC1)c1ccc([N+](=O)[O-])o1,1.03
2,COCCN(C(=O)CSc1nc2ccccc2c(=O)n1CCOC)c1c(N)n(Cc2ccccc2)c(=O)[nH]c1=O,12.6
3,C[C@H](NC(=O)N1CCn2c1nc1ccccc12)C(=O)NCCc1ccccc1,17.4
4,CCS(=O)(=O)N1CCN(Cc2ccc([N+](=O)[O-])cc2)CC1.O=C(O)C(=O)O,9.38
5,CC(NC(=O)c1ccccc1)c1nc2ccccc2n1Cc1ccc(C#N)cc1 (stereo not drawn),-35.6
6,CCOC(=O)C1(Cc2cccc(OC)c2)CCN(Cc2ccccc2OC)CC1,-18.5
7,COc1cccc(NC(=O)Nc2nnc(-c3ccccc3SCc3ccccc3)s2)c1,2.04
8,COc1ccccc1Nc1c2ccccc2nc2ccccc12,-18.4
9,CCC(=O)NC(=S)NNC(=O)c1ccc([N+](=O)[O-])cc1,8.99
10,CCN1CCN(c2ccc(S(=O)(=O)N3CCCCC3)cc2NC(=O)c2cc3ccccc3o2)CC1,0.811
11,COc1ccc(N2CCc3c(C)nc4c(OC)cc(OC)cc4c32)cc1,-52.7
12,O=C(Nc1nc2ccccc2n1CCN1CCCCC1)c1ccc(Cl)cc1,-5.1
13,CCCNc1c(NS(=O)(=O)c2ccc(OC)c(OC)c2)c(=O)oc2ccccc12,-77.2
14,CCN1/C(=C/C=C/C=C/C=C/c2sc3ccccc3[n+]2CC)Sc2ccccc21.[I-],7.57
15,COC(=O)C1C(=O)NCC1c1ccc(C)cc1 (stereo not drawn),11.9
16,COCCNc1nc(CSc2ccccc2)nc2sc(C)c(C)c12,11.8
17,O=C(Nc1ccc(F)cc1)N(Cc1cccs1)Cc1cc2cc3c(cc2[nH]c1=O)OCO3,16.6
18,COc1cccc(NC(=O)CN2CCN(CC(=O)Nc3ccc(F)cc3)CC2)c1,-90.6
19,CC1(C(=O)N2CCN(c3ccc([N+](=O)[O-])cc3)CC2)CC1(Cl)Cl (stereo not drawn),-64.3
20,O=C(NC1CCCCCC1)c1ccc(CS(=O)Cc2cccc(Cl)c2)o1 (stereo not drawn),5.33
21,Brc1cccc(CNc2nc3ccccc3n2CCN2CCCCC2)c1,-0.507
22,O=C(CCS(=O)(=O)c1cccs1)Nc1ccc(C(=O)NC2CCN(Cc3ccccc3)CC2)cc1,7.84
23,NC(=O)c1oc2ccccc2c1NC(=O)c1ccc(F)cc1,11.1

row,SMILES,"hERG current change (%, negative = inhibition) at 1uM [%]"
1,O=C(/C=C/c1cccc([N+](=O)[O-])c1)OC1CCCCC1=O (stereo not drawn),9.96
2,COc1ccc(C2c3ccc4ccccc4c3Oc3ncn(CCCN(C)C)c(=N)c32)cc1 (stereo not drawn),-29
3,CC1CC(C)CN(C(=O)c2ccc(C(=O)c3ccccc3)cc2)C1 (stereo not drawn),-1.23
4,O=C(O)c1ccccc1C(=O)Nc1ccc(Br)c(C(F)(F)F)c1,2.61
5,Brc1cccc(CNc2nc3ccccc3n2CCN2CCOCC2)c1,-56.7
6,CC1CC(C)CN(CC(=O)c2cccs2)C1 (stereo not drawn),-7.65
7,COc1ccc(N2CCN(C(=O)CC34CC5CC(CC(C5)C3)C4)CC2)c([N+](=O)[O-])c1,10.3
8,O=C(c1cc2ccccc2[nH]1)N(Cc1cccnc1)CC1CCCN(C2CCCCC2)C1 (stereo not drawn),-49.6
9,CCOC(=O)C1(CC2CC2)CCN(Cc2ccc(OC)cc2F)CC1,-73.3
10,Cc1cc(Cl)ccc1NC(=O)COC(=O)c1c(C)noc1C,7.79
11,O=C(CC1NCCc2ccccc21)Nc1ccccc1 (stereo not drawn),4.29
12,Cc1oc(C(C)(C)C)cc1C(=O)Nc1ccc(N2CCOCC2)cc1,4.63
13,O=C(c1cccc(C(F)(F)F)c1)N1CCN(CCc2ccccc2)CC1,1.81
14,CCOC(=O)C1CCCN(C(=O)c2cc(-c3ccccc3)on2)C1 (stereo not drawn),3.94
15,CCN1CCN(CCC(=O)Nc2cccc(C)c2)CC1.Cl,9.56
16,COc1ccc(C(=O)C2CCCN(C3Cc4ccccc4C3)C2)c(OC)c1 (stereo not drawn),-68.2
17,O=C(NNS(=O)(=O)c1ccc(F)cc1)C1CC(c2cccnc2)=NO1 (stereo not drawn),14.8
18,N=c1c(C(=O)NCC2CCCO2)cc2c(=O)n3ccccc3nc2n1C1CCCCC1 (stereo not drawn),-79.2
19,Cc1ccc(-c2cc(-c3ccc(C)cc3)[n+](-c3ccc(C(=O)O)cc3)c(-c3ccc(C)cc3)c2)cc1.[O-][Cl+3]([O-])([O-])[O-],17.7
20,CC(C)c1ccc(CNc2ccc([N+](=O)[O-])cn2)cc1,9.11
21,COc1cc(CCC(=O)OCC(=O)Nc2ccc(F)c(F)c2)cc(OC)c1OC,3.59
22,COc1cccc(C(=O)Nc2ccncc2)c1OC,9.58
23,O=C(NCc1cccnc1)C12CC3CC(CC(Cl)(C3)C1)C2,19

row,SMILES,"hERG current change (%, negative = inhibition) at 1uM [%]"
1,O=C(NC1CCN(Cc2ccccc2)CC1)c1ccc2c(c1)[nH]c(=O)n2Cc1ccc(F)cc1,6.14
2,CCc1ccccc1NC(=O)c1ccc(Cn2cc([N+](=O)[O-])cn2)cc1,-3.78
3,OC(COCc1cccs1)CN1CCN(c2ccccc2Cl)CC1 (stereo not drawn),-50.8
4,Cc1cc(S(=O)(=O)Nc2ccc(C(=O)NCC3(N(C)C)CCCCC3)cc2)ccc1F,-7.71
5,O=C(NCCc1ccc2c(c1)OCCO2)c1cc2ccccc2o1,-16.6
6,COc1ccc(Nc2nc(N3CCCCC3)nc3ccccc23)c(OC)c1,-12.1
7,Cc1cc2c(=O)n(Cc3ccco3)c(SCC(=O)NCc3ccco3)nc2s1,-0.915
8,COc1ccccc1-c1nnc(NC(=O)c2ccc(S(=O)(=O)N(C)Cc3ccccc3)cc2)o1,4.43
9,N=C1/C(=C/c2ccc(OCc3ccccc3F)cc2)C(=O)N=C2SC(CC(=O)N3CCOCC3)=NN12,12.2
10,Cc1ccc(C(=O)C(C)OC(=O)c2ccccc2[N+](=O)[O-])cc1 (stereo not drawn),8
11,O=C(Nc1ccnn1C1CCN(C/C=C/c2ccccc2)CC1)c1ccccc1,-64.4
12,NC(=O)c1c(NC(=O)Cn2cc([N+](=O)[O-])cn2)sc2c1CCCC2,2.68
13,O=C1N(Cc2cccc(Cl)c2)C[C@@H]2C[C@@H](c3ccccn3)N3CCC[C@@]123,7.23
14,CCn1cc(CNC(=O)c2ccc3nc(Cc4ccccc4F)oc3c2)cn1,11.3
15,Cc1ccc(S(=O)(=O)NCCC(=O)OCC(=O)N(Cc2ccccc2)C(C)(C)C)cc1C,-0.298
16,Cl.OC(COc1ccc(F)cc1)CN1CCN(c2ccccc2F)CC1 (stereo not drawn),-49.5
17,Cl.Clc1ccc(SCCOCCN2CCc3ccccc3C2)cc1,8.68
18,O=C(CN1CCN(C/C=C/c2ccccc2)CC1)Nc1ccc(F)cc1F,-87.4
19,COc1cccc(CN2CCN(Cc3cccc4nonc34)CC2CCO)c1 (stereo not drawn),-24
20,CCOc1ccc(Cc2noc3c2C(=O)CCC3)cc1OCC,23.3
21,O=C(NCCNC(=O)c1ccc(-c2ccc(Cl)c(Cl)c2)o1)c1cnccn1,-54.4
22,CC(CCc1ccccc1)NCC(O)COc1ccccc1 (stereo not drawn),-6.95
23,COc1ccc(CCn2c(=N)c(C(=O)NC3CCCCC3)cc3c(=O)n4ccccc4nc32)cc1,-84.1

row,SMILES,"hERG current change (%, negative = inhibition) at 1uM [%]"
1,Cc1ccc(-c2cn(-c3ccc(OC(F)F)cc3)c3[n+]2CCCCC3)cc1.[Br-],-13.3
2,CCN(CC)CCCN(C(=O)Cn1nnc(-c2ccc(OC)c(OC)c2)n1)C(C(=O)NC(C)(C)C)c1ccc(F)cc1 (stereo not drawn),-25.2
3,CCOc1ccc(C(=O)NC2CC3CCCC(C2)N3Cc2ccccc2)cc1 (stereo not drawn),-20.4
4,O=C(Nc1ccc(Cn2nnc3ccccc32)cc1)c1ccco1,9.6
5,COc1ccc(-n2c(=O)c3c4c(sc3n3c(=S)[nH]nc23)CCC4)cc1,9.01
6,COc1ccc(C[C@H]2CN3C(=NC[C@@H]3C(C)C)N2CCNC(=O)c2ccc(C)c(Br)c2)cc1,-66.8
7,C#CCOCCOCCOCCNc1nc(N2CCN(C(=O)[C@H](Cc3ccc(O)cc3)n3cc([C@@H](N)C(C)CC)nn3)CC2)nc(N2CCN(C(=O)[C@H](CCCCN)n3cc([C@@H](N)CO)nn3)CC2)n1.Cl (stereo partly drawn),12.4
8,O=S(=O)(c1ccccc1)N1CCN(Cc2ccc(Cl)cc2)CC1,-2.04
9,COc1cc(NC(=O)CSc2nccc(C)n2)c(C(=O)O)cc1OC,-7.07
10,COc1cccc(N2CCN(C(=O)Cn3c(=O)oc4ccccc43)CC2)c1,4.28
11,O=C(CSc1nc2c(sc3ccccc32)c(=O)n1CCO)NCc1ccco1,-1
12,OCCC1CN(Cc2cc(F)ccc2-n2cccn2)CCN1Cc1ccc(F)cc1 (stereo not drawn),-36.9
13,CN(CC(=O)Nc1c(Cl)cccc1Cl)C(=O)CNC(=O)c1ccco1,8.71
14,Cc1cc(OCC(=O)N2CCC(C(=O)O)(c3ccccc3)CC2)c2c(C)c(C)c(=O)oc2c1,4.94
15,Cc1ccc(/C=C2/SC(=Nc3ccc(F)cc3)NC2=O)s1,13
16,Cc1ccc(Nc2nc(N)nc(CN3CCCCCC3)n2)cc1,-45.2
17,O=C(c1cccs1)N1CCCC(N2CCN(c3ccc(F)cc3)CC2)C1 (stereo not drawn),-52.1
18,CCOc1ccc(CN2CCN(CCCc3ccccc3)CC2CCO)cc1 (stereo not drawn),-80.9
19,COc1ccc(OCC(O)CN(C)C(=O)/C=C/c2cccc([N+](=O)[O-])c2)cc1 (stereo not drawn),-56.7
20,Cc1sc2ncnc(NCCN3CCOCC3)c2c1C.O=C(O)C(=O)O,9.44
21,COc1ccc(CC2(CO)CCN(Cc3cnn(C)c3C)CC2)cc1,6.81
